# Assay results reported in publication PMC11062922 (Nature Chemical Biology, 2023).
# Where two headings read alike, the source gives them in different places.
# What was measured:
# AAK1 = test system: AAK1; design: species or system human, MV4-11 + K-562 + COLO205 + SK-N-BE2 + OVCAR-8; details: read-out: apparent Kd, compound concentrations: 100 nM and 1000 nM (sheet 'Samples'), n = 1
# Q6ZSR9 = Q6ZSR9 (human, UniProt Q6ZSR9); design: species or system MV4-11 + K-562 + COLO205 + SK-N-BE2 + OVCAR-8; details: read-out: apparent Kd, compound concentrations: 100 nM and 1000 nM (sheet 'Samples'), n = 1
# Q6ZSR9, sequence (Q6ZSR9 whole entry, looked up): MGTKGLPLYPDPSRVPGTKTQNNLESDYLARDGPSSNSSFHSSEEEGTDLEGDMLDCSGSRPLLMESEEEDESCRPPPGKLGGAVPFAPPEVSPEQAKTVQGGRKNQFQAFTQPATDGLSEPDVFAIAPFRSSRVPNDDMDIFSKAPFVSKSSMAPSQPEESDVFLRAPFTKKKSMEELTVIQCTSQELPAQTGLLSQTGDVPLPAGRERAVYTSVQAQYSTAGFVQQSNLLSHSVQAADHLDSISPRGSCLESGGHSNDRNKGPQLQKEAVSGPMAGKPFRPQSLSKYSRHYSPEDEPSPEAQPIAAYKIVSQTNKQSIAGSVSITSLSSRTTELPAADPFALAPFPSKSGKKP
# ABL1 = test system: ABL1; design: species or system human, MV4-11 + K-562 + COLO205 + SK-N-BE2 + OVCAR-8; details: read-out: apparent Kd, n = 1
# ABL2 = test system: ABL2; design: species or system human, MV4-11 + K-562 + COLO205 + SK-N-BE2 + OVCAR-8; details: read-out: apparent Kd, n = 1
# BCR = test system: BCR; design: species or system human, MV4-11 + K-562 + COLO205 + SK-N-BE2 + OVCAR-8; details: read-out: apparent Kd, n = 1
# FRK = test system: FRK; design: species or system human, MV4-11 + K-562 + COLO205 + SK-N-BE2 + OVCAR-8; details: read-out: apparent Kd, n = 1
# FYN = test system: FYN; design: species or system human, MV4-11 + K-562 + COLO205 + SK-N-BE2 + OVCAR-8; details: read-out: apparent Kd, n = 1
# GAK = test system: GAK; design: species or system human, MV4-11 + K-562 + COLO205 + SK-N-BE2 + OVCAR-8; details: read-out: apparent Kd, n = 1
# HCK = test system: HCK; design: species or system human, MV4-11 + K-562 + COLO205 + SK-N-BE2 + OVCAR-8; details: read-out: apparent Kd, n = 1
# LCK = test system: LCK; design: species or system human, MV4-11 + K-562 + COLO205 + SK-N-BE2 + OVCAR-8; details: read-out: apparent Kd, n = 1
# LYN = test system: LYN; design: species or system human, MV4-11 + K-562 + COLO205 + SK-N-BE2 + OVCAR-8; details: read-out: apparent Kd, n = 1
# PTK6 = test system: PTK6; design: species or system human, MV4-11 + K-562 + COLO205 + SK-N-BE2 + OVCAR-8; details: read-out: apparent Kd, n = 1
# RET = test system: RET; design: species or system human, MV4-11 + K-562 + COLO205 + SK-N-BE2 + OVCAR-8; details: read-out: apparent Kd, n = 1
# RIPK2 = test system: RIPK2; design: species or system human, MV4-11 + K-562 + COLO205 + SK-N-BE2 + OVCAR-8; details: read-out: apparent Kd, n = 1
# RIPK3 = test system: RIPK3; design: species or system human, MV4-11 + K-562 + COLO205 + SK-N-BE2 + OVCAR-8; details: read-out: apparent Kd, n = 1
# YES1 = test system: YES1; design: species or system human, MV4-11 + K-562 + COLO205 + SK-N-BE2 + OVCAR-8; details: read-out: apparent Kd, n = 1
# CLK1 = test system: CLK1; design: species or system human, MV4-11 + K-562 + COLO205 + SK-N-BE2 + OVCAR-8; details: read-out: apparent Kd, compound concentrations: 100 nM and 1000 nM (sheet 'Samples'), n = 1
# CSNK2A2 = test system: CSNK2A2; design: species or system human, MV4-11 + K-562 + COLO205 + SK-N-BE2 + OVCAR-8; details: read-out: apparent Kd, compound concentrations: 100 nM and 1000 nM (sheet 'Samples'), n = 1
# [1] = compound concentrations:100 nM and 1000 nM (sheet 'Samples')
smiles,measurement,setting,value
Cc1cccc(Nc2nc(NCCN)ncc2C(N)=O)c1 [GSK1292139B],potency estimated from few doses,AAK1; CATDS: 0.21003536001632001,164 nM
same,potency estimated from few doses,Q6ZSR9; CATDS: 0.320838512301937,88 nM
CCN(CC)CCOc1ccc(Nc2ncc3cc(-c4c(Cl)cccc4Cl)c(=O)n(C)c3n2)cc1 [SB-601273],potency estimated from few doses,ABL1; [1],72.7 nM
same,potency estimated from few doses,ABL2; [1],8.98 nM
same,potency estimated from few doses,BCR; [1],5.53 nM
same,potency estimated from few doses,FRK; [1],103 nM
same,potency estimated from few doses,FYN; [1],130 nM
same,potency estimated from few doses,GAK; [1],55.4 nM
same,potency estimated from few doses,HCK; [1],299 nM
same,potency estimated from few doses,LCK; [1],39 nM
same,potency estimated from few doses,LYN; [1],111 nM
same,potency estimated from few doses,PTK6; [1],224 nM
same,potency estimated from few doses,RET; [1],167 nM
same,potency estimated from few doses,RIPK2; [1],19.4 nM
same,potency estimated from few doses,RIPK3; [1],765 nM
same,potency estimated from few doses,YES1; [1],80.1 nM
O=C1N=C(NCc2cccs2)SC1Cc1ccc2ncccc2c1 (stereo not shown) [RO4629078-000],potency estimated from few doses,"ABL1; compound concentrations: 100 nM and 1000 nM (sheet 'Samples'), CATDS: 1.03104130889283E-2",621 nM
same,potency estimated from few doses,"ABL2; compound concentrations: 100 nM and 1000 nM (sheet 'Samples'), CATDS: 1.75956171974825E-2",217 nM
same,potency estimated from few doses,"BCR; compound concentrations: 100 nM and 1000 nM (sheet 'Samples'), CATDS: 1.49763815406264E-2",286 nM
same,potency estimated from few doses,CLK1; CATDS: 1.45453045118455E-2,302 nM
same,potency estimated from few doses,CSNK2A2; CATDS: 1.0295745768990301E-2,623 nM
same,potency estimated from few doses,"FRK; compound concentrations: 100 nM and 1000 nM (sheet 'Samples'), CATDS: 9.6278136963786204E-3",738 nM
same,potency estimated from few doses,"FYN; compound concentrations: 100 nM and 1000 nM (sheet 'Samples'), CATDS: 9.7047847946103404E-3",723 nM
same,potency estimated from few doses,"GAK; compound concentrations: 100 nM and 1000 nM (sheet 'Samples'), CATDS: 1.7863526328031998E-2",211 nM
same,potency estimated from few doses,"HCK; compound concentrations: 100 nM and 1000 nM (sheet 'Samples'), CATDS: 1.13886455432966E-2",493 nM
same,potency estimated from few doses,"LCK; compound concentrations: 100 nM and 1000 nM (sheet 'Samples'), CATDS: 1.24730570121841E-2",406 nM
same,potency estimated from few doses,"LYN; compound concentrations: 100 nM and 1000 nM (sheet 'Samples'), CATDS: 9.9981449743306808E-3",670 nM
same,potency estimated from few doses,"PTK6; compound concentrations: 100 nM and 1000 nM (sheet 'Samples'), CATDS: 9.8307432544906398E-3",699 nM
same,potency estimated from few doses,Q6ZSR9; CATDS: 1.4224903483056099E-2,314 nM
same,potency estimated from few doses,"RET; compound concentrations: 100 nM and 1000 nM (sheet 'Samples'), CATDS: 1.39088138771742E-2",328 nM
same,potency estimated from few doses,"RIPK2; compound concentrations: 100 nM and 1000 nM (sheet 'Samples'), CATDS: 9.4422951571236906E-3",777 nM
same,potency estimated from few doses,"YES1; compound concentrations: 100 nM and 1000 nM (sheet 'Samples'), CATDS: 1.15943383738287E-2",474 nM
Cl.O=C1N=C(NCc2ccccn2)S/C1=C\c1ccc2ncccc2c1 [RO4874953-001],potency estimated from few doses,AAK1; CATDS: 0.10575738699934099,813 nM
same,potency estimated from few doses,CLK1; CATDS: 9.3934655889041305E-2,1020 nM
same,potency estimated from few doses,CSNK2A2; CATDS: 0.101925374884365,870 nM
same,potency estimated from few doses,"GAK; compound concentrations: 100 nM and 1000 nM (sheet 'Samples'), CATDS: 8.1785679571560799E-2",1370 nM
same,potency estimated from few doses,Q6ZSR9; CATDS: 8.7999658255021304E-2,1160 nM
CNC1=NC(=O)/C(=C/c2ccc3ncccc3c2)S1 [RO4595949-000],potency estimated from few doses,AAK1; CATDS: 6.4601129134093493E-2,737 nM
same,potency estimated from few doses,CLK1; CATDS: 0.21110804330204799,68.5 nM
same,potency estimated from few doses,CSNK2A2; CATDS: 0.13149975380310699,144 nM
same,potency estimated from few doses,Q6ZSR9; CATDS: 0.14278895493122401,125 nM
Cc1ccc(O)cc1Nc1ccnc2cc(-c3ccccn3)ccc12.Cl [GW440139A],potency estimated from few doses,"ABL1; compound concentrations: 100 nM and 1000 nM (sheet 'Samples'), CATDS: 2.9086276614824699E-2",609 nM
same,potency estimated from few doses,"ABL2; compound concentrations: 100 nM and 1000 nM (sheet 'Samples'), CATDS: 3.5730235281971501E-2",238 nM
same,potency estimated from few doses,"BCR; compound concentrations: 100 nM and 1000 nM (sheet 'Samples'), CATDS: 6.7644332106689603E-2",40.7 nM
same,potency estimated from few doses,"GAK; compound concentrations: 100 nM and 1000 nM (sheet 'Samples'), CATDS: 4.3663241287780298E-2",121 nM
same,potency estimated from few doses,"RET; compound concentrations: 100 nM and 1000 nM (sheet 'Samples'), CATDS: 4.9371716156535399E-2",85.8 nM
same,potency estimated from few doses,"RIPK2; compound concentrations: 100 nM and 1000 nM (sheet 'Samples'), CATDS: 3.9139887822916601E-2",171 nM
same,potency estimated from few doses,"RIPK3; compound concentrations: 100 nM and 1000 nM (sheet 'Samples'), CATDS: 4.4642127518175201E-2",114 nM
NC1=NC(=O)/C(=C/c2ccc3ncccc3c2)S1 [RO4569139-000],potency estimated from few doses,AAK1; CATDS: 6.8889261451454395E-2,1710 nM
same,potency estimated from few doses,CLK1; CATDS: 0.136614362929,259 nM
same,potency estimated from few doses,CSNK2A2; CATDS: 0.14765038324125301,222 nM
same,potency estimated from few doses,Q6ZSR9; CATDS: 7.6885749429296102E-2,1130 nM
